Screening data: PubChem, National Center for Advancing Translational Sciences (NCATS)
MBNL1 CUG block: blocks human MBNL1 binding to CUG repeat RNA | TR-FRET MBNL1-His/biotin-(CUG)12 binding, 665/545 ratio | AID 2675 | Q9NR56 | 280,000 compounds, 0.036% hits | Potency, µM (titrated, usually from 57.5 µM), for inactives: top-dose activity change, negative = inhibition, hits mostly inhibitors; active = well fitted inhibition curve with a large enough effect in the signal ratio, with a control signal flat, not every such curve was filed as active; inconclusive = small, poorly fitted or top-dose-only effect, or effect the other way, or a change in a side signal; inactive = no such curve, though single readings can be large or run the other way; the % refers to the signal ratio; note: potency is the fitted concentration of half-maximal effect; % is set by controls: 0 for no effect and ±100 for the full control effect
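Ratiometric TR-FRET (665 over 545 nm, excitation 340 nm) tracks disruption of MBNL1-His/biotin-(CUG)12 complex after 60 min at room temperature, with compounds at 92 nM to 58 uM final.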
CBFb-RUNX1 inh: inhibitors of human CBF-beta and RUNX1 interaction | AlphaScreen CBFb-His/RUNX1-biotin binding, biochemical | 230,000 tested, under 10 active | Potency, µM (series often up to 59.8 µM), without a hit: top-dose activity, negative = inhibition, hits mostly inhibitors | AID 1477 | Q01196+Q13951; note: % of control where 0% means no effect
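Bead-based AlphaScreen assay; binding partners His-tagged CBF-beta and biotinylated RUNX1 at 30 nM each. Compound exposure 15 min after a 20-min protein preincubation; bead step 90 min; all steps at room temperature.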
D3 ag: agonists of human D3 dopamine receptor; P35462; D3R DiscoveRx beta-arrestin cells, luminescence, 90 min; max activation, %; 410,000 compounds, 0.58% hits; AID 652048; in the data active = max activation above about 30%; note: 0% is about no effect
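Agonist-mode cell screen: cells plated at 1500/well and incubated overnight at 37 °C, then exposed to library compounds for 90 min at 37 °C. Detection reagent was added for 30–60 min at room temperature, and luminescence was read.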
a7 integrin act: integrin-mediated muscular dystrophy alleviation activation; alpha7betagal myoblasts, beta-gal FDG fluorescence, 48 h; Potency, µM (titrated, usually from 38.3 µM), for the others: at the top dose activation, actives largely listed as activators; 350,000 compounds, 0.064% hits; AID 624291;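 note: potency is the fitted concentration of half-maximal effect; 100% = response of the positive control SU9516; nearly all actives have a fitted effect of over 60% in size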
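alpha7betagal+/- myoblasts (passage 13, 250/well) treated 48 h at 37C with compounds at 1:260 dilution of DMSO stock. Lysed, then beta-galactosidase activity read as FDG fluorescence (ex 480/em 540) after 30 min, with pre-read for autofluorescence.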
PTHR1 agonist: agonists of human PTHR1 parathyroid hormone receptor | 410,000 compounds, 0.075% hits | Q03431 | Potency, µM (titrated, usually from 115 µM), for inactives: at the top dose activation, actives largely listed as activators | HEK293 GP2 PTHR1 cells, GloSensor cAMP luminescence, 1 h; note: potency is the fitted concentration of half-maximal effect; nearly all actives have a fitted effect of over 55% in size
Target sequence (Q03431 whole entry, looked up): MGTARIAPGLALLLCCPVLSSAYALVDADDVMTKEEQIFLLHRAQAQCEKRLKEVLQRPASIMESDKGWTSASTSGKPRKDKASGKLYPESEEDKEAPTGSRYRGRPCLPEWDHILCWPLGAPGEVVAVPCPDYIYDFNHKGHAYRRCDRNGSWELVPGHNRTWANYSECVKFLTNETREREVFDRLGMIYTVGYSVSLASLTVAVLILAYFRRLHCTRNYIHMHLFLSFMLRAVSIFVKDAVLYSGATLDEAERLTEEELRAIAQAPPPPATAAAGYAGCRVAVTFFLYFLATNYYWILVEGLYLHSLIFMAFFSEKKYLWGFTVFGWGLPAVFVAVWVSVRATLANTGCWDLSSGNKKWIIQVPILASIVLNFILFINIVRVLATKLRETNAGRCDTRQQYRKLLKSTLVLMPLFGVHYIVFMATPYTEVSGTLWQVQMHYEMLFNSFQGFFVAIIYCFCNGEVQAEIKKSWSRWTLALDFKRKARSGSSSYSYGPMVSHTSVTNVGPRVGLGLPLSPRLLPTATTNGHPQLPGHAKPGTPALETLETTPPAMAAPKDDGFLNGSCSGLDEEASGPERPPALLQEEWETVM
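HEK-293-derived GP2 cells expressing PTHR1 and a GloSensor cAMP reporter, 3,000/well, plated overnight, given luciferin plus IBMX (each 0.5 mM as added) for 1 h at 37 °C, then compound for 1 h at 37 °C. Luminescence was read after 15 min at room temperature.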
DRD3 antagonist: D3 dopamine receptor (human) antagonism | D3R cells, DiscoveRx beta-arrestin luminescence, antagonist mode; active compounds read low | P35462 | max response, negative = inhibition, % | 360,000 compounds, 2.5% hits; in the data active = max response below about -50%; inconclusive = no clear call, values can overlap the other calls; note: % is set by controls: 0 for no effect and ±100 for the full control effect
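Cells plated overnight at 1500 cells/well, then exposed to library compounds with dopamine controls for 90 minutes at 37 degrees C. DiscoveRx reagent added for 30–60 minutes at room temperature; luminescence read, quantitative HTS format.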
Starred values were filed as active, the others as inactive; [ ] = remark or other dose. Only some compounds are listed: those with a hit (about 2.8% of all), similar ones and a draw of the others. Unless noted, calls come from the whole dose curve; as a rule, active = well fitted curve in the direction sought with a large enough effect; inconclusive = small, poorly fitted or top-dose-only effect, or another doubt; inactive = no such curve, though single readings can be large; an effect the other way counts as inactive or inconclusive.

How did CCOC(=O)N1CCN(C(=O)COC(=O)C2CCN(S(=O)(=O)c3c(Cl)cccc3Cl)CC2)CC1 do in these assays?
D3 ag: 7.3; a7 integrin act: -11.0%; PTHR1 agonist: -17.4%; DRD3 antagonist: 27.4

What do the screens show for `COc1ccc(/C=N/NC2=NCCCCC2)c(OC)c1`?
MBNL1 CUG block: -5.3%; CBFb-RUNX1 inh: 8.4%; D3 ag: -8.0; a7 integrin act: -11.2%; PTHR1 agonist: inactive; DRD3 antagonist: 2.6

Results for COc1ccc(Cl)cc1C(=O)NCC(c1ccco1)N1CCCC1 (stereo not drawn) ?
MBNL1 CUG block: -1.0%; CBFb-RUNX1 inh: 8.4%; D3 ag: -56.5; a7 integrin act: -25.0%; PTHR1 agonist: inactive; DRD3 antagonist: -81.5*

How did COc1cccc(C(=O)CN2C3=NCCCN3c3ccccc32)c1 do in these assays?
MBNL1 CUG block: -3.8%; CBFb-RUNX1 inh: 4.2%; D3 ag: -2.5; a7 integrin act: -16.1%; PTHR1 agonist: -47.4%; DRD3 antagonist: -61.7*

What do the screens show for `CC1=CC(=O)C(Sc2ccc(C)cc2)=CC1=O`?
D3 ag: -12.5; a7 integrin act: -62.3%; PTHR1 agonist: -38.5%; DRD3 antagonist: -91.7*

What do the screens show for `COCCCn1c(SCC(=O)OC2CCCCC2)nnc1-c1ccco1`?
MBNL1 CUG block: -8.8%; CBFb-RUNX1 inh: 6.5%; D3 ag: -9.7; a7 integrin act: 41.0%; PTHR1 agonist: inactive; DRD3 antagonist: -9.6

How did Cc1ccc(C)c(Cc2c(C)nc3c(C(=O)N4CCOCC4)cnn3c2C)c1 do in these assays?
MBNL1 CUG block: -10.8%; CBFb-RUNX1 inh: 2.9%; D3 ag: 31.3*; a7 integrin act: 11.4%; PTHR1 agonist: inactive; DRD3 antagonist: -8.9

How did Cc1cc(C)c(S(=O)(=O)/N=C2/C=C(Sc3ncn[nH]3)C(=O)c3ccccc32)cc1C do in these assays?
MBNL1 CUG block: inconclusive; CBFb-RUNX1 inh: -2.6%; D3 ag: -9.3; a7 integrin act: -56.6%; PTHR1 agonist: -10.7%; DRD3 antagonist: -68.7*

What do the screens show for `O=C(Nc1ccccc1C(=O)NCc1ccccc1)c1ccccc1Br`?
MBNL1 CUG block: -7.6%; CBFb-RUNX1 inh: -7.8%; D3 ag: 9.6; a7 integrin act: 7.1%; PTHR1 agonist: -17.5%; DRD3 antagonist: 11.5

What do the screens show for `NS(=O)(=O)c1ccc(N=Nc2c[nH]c(=O)c(O)c2)cc1`?
MBNL1 CUG block: inconclusive; CBFb-RUNX1 inh: inconclusive; D3 ag: -10.7; a7 integrin act: 1.4%; PTHR1 agonist: inactive; DRD3 antagonist: -66.2*
